# Laboratory results from PubChem BioAssay AID1851 (National Center for Advancing Translational Sciences (NCATS), 2009).
# Values joined by “and” are separate entries in the source; they are usually repeats but may differ in a detail not shown here. Equal values may be shown once. The campaign covered roughly 16,000 compounds. About 5,100 (32%) were called active. Roughly 25% stayed inconclusive and do not appear here. The list shows a part of the results. Unmarked numbers belong to inactive results. Calls follow the shape of the dose curve; as a rule, active = well fitted curve in the direction sought with a large enough effect; inconclusive = small, poorly fitted or top-dose-only effect, or effect the other way; inactive = no such curve, though single readings can be large or run the other way. Peptide text beside a SMILES is read from it.
# Target: Cytochrome P450 3A4 (Homo sapiens) (UniProt P08684)
# Assay: Cytochrome panel assay with activity outcomes
# Conditions: recombinant CYP, pro-luciferin dealkylation, luminescence, p450-cyp3a4; series mostly up to 57.1 µM
# % is scaled to controls: 0 for no effect and ±100 for the full control effect.
# Cytochrome P450 3A4 (Homo sapiens), sequence (P08684 whole entry, looked up): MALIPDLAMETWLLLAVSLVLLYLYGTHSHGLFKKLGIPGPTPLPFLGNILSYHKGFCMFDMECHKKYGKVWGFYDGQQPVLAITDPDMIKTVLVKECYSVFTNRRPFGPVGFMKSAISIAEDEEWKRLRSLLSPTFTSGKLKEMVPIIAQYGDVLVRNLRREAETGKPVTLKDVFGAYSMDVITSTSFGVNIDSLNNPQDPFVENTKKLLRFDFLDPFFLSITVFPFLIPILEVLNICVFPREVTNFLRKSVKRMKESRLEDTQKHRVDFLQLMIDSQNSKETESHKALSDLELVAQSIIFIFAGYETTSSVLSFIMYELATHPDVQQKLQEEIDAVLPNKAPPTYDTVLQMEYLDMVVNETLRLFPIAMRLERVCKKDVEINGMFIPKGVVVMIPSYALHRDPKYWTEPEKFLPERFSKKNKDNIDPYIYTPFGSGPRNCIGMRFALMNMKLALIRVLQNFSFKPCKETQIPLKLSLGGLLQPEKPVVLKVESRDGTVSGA
SMILES,AC50,"activity, negative = inhibition"
COc1ccc(NC(=O)C2CCN(C(=O)c3cccs3)CC2)c(OC)c1,28.2 µM (active),
O=C(NCCc1ccc(Cl)cc1)c1ncn[nH]1,,-0.238% [at 2.29 µM]
CCOC(=O)c1oc2ccccc2c1NC(=O)c1cc(OC)cc(OC)c1,7.94 µM (active),
Cc1cnc(NC(=O)CSc2ccc(Cl)cc2)s1,15.8 µM (active),
Cc1ccc(C(=O)Nc2c(C#N)c(C)c(C)n2Cc2ccccc2)cc1,10 µM (active),
CCN(CC)CCOc1ccc(Cc2ccccc2)cc1,inactive,
CC(=O)OC[C@@H]1O[C@H](CCO/N=C\[C@@H](C)[C@H](OCc2ccccc2)C(C)C)C=C[C@@H]1OC(C)=O,,-26.2% [at 11.4 µM]
Cc1cccc(C(=O)N/N=C/c2ccc(OCC(=O)N3CCCCC3)cc2)c1,20 µM (active),
Cc1ccc(C)c(CN2C(=O)C3CCCN3c3ccc(S(=O)(=O)N4CCOCC4)cc32)c1 (configuration not stated),11.2 µM (active),
CN(C)CCCc1c2ccccc2nc2ccc(Cl)cc12,,-1.41% [at 11.4 µM]
CN(C)S(=O)(=O)c1ccc(NC(=O)c2cc(F)c(F)cc2Cl)cc1,inactive,
S=c1[nH]c2cc(Cl)ccc2s1,,-16.9% [at 2.29 µM]
O=C(Cc1ccc(Br)cc1)Nc1ccccc1Sc1ccccc1,6.31 µM (active),
c1ccc(N2CCN(CCCOc3ccc4c(c3)OCO4)CC2)cc1,3.16 µM (active),
Cn1nnnc1SCc1ccc(C(=O)Nc2ccc(Br)cc2)cc1,inactive,
CCCCn1c(SCC(N)=O)nc2ccc(N3CCOCC3)cc2c1=O,10 µM (active),
O=C(NCCCN1CCN(Cc2ccccc2)CC1)C1CCN(S(=O)(=O)N2CCCC2)CC1,inactive,
COC(=O)Cn1c(C(=O)N2CCCC2)cc2c1C[C@H]1CN(C(=O)c3ccccc3)[C@@](Cc3ccc(F)cc3)(C(=O)OC)[C@@H]21,3.16 µM (active),
CC[C@@H](C)[C@H]1O[C@]2(CC[C@@H]1C)C[C@@H]1C[C@H](C/C=C(/C)[C@H](O[C@@H]3C[C@H](OC)[C@H](O[C@@H]4C[C@H](OC)[C@@H](O)[C@H](C)O4)[C@H](C)O3)[C@@H](C)/C=C\C=C3CO[C@@H]4[C@H](O)C(C)=C[C@@H](C(=O)O1)[C@]34O)O2 (tested in a mixture with another compound),inactive,
CCc1ccccc1NC(=O)CSc1nc(-c2ccccc2)nn1C(=O)c1cccc([N+](=O)[O-])c1,,-8.74% [at 2.29 µM]
C=CCn1c(SCc2ccc3c(c2)OCO3)nc2scc(-c3ccco3)c2c1=O,2.82 µM (active),
CCCCOc1ccc(CC(=O)NO)cc1,inactive,

SMILES,AC50,"activity, negative = inhibition"
Cc1ccc(C2=Nc3ccccc3S[C@@H](c3cccc([N+](=O)[O-])c3)C2)cc1,3.98 µM (active),
Nc1nc2c(ncn2[C@@H]2C=C[C@@H](CO)C2)c(=O)[nH]1,,-2.95% [at 11.4 µM]
Cc1cc2c(s1)CCCCC(=O)N2,inactive,
CCOC(=O)c1oc2nc(CC(C)C)c3c(c2c1N)CCC3,3.16 µM (active),
CN(C)CCO[C@@H](c1ccc(Cl)cc1)c1ccccn1,inactive,
Cc1cc(=O)c2c(O)c(O)ccc2o1,inactive,
Cc1ccc(C(=O)Nc2ccc3nccnc3c2)cc1,14.1 µM (active),
Cc1ccc(-c2csc(N/N=C/c3ccco3)n2)cc1,,-6.49% [at 2.29 µM]
COc1ccc(F)cc1S(=O)(=O)NC(Cc1ccccc1)C(N)=O (configuration not stated),15.8 µM (active),
Clc1ccc(-c2nnc(-c3cccc4ccccc34)o2)cc1Cl,,-4.35% [at 11.4 µM]
Cc1ccc2c(c1)N(CC(=O)NC1CCC(C)CC1)C(=O)CO2 (configuration not stated),7.08 µM (active),
O=C(O)[C@@H]1CCCN1Cc1ccc2c(c1)OCO2,,-11.9% [at 11.4 µM]
CCOC(=O)c1c(C)nc2c(c1-c1ccccc1)C(=O)CC(C)(C)C2,inactive,
COc1ccccc1CCn1c(=O)c(-c2cc(F)cc(F)c2)nc2cncnc21,0.398 µM (active),
c1ccc(-c2ccc(C3=Nn4c(Cn5nnc6ccccc65)nnc4SC3)cc2)cc1,,-11.6% [at 2.29 µM]
Cc1cc(NC(=S)Nc2ccccc2)ccc1Br,20 µM (active),
Cc1ccc(C(=O)c2ccc(CC(=O)O)n2C)cc1,,-2.84% [at 25.6 µM]
CC(C)C[C@H](NC(=O)[C@@H](O)[C@@H](N)Cc1ccccc1)C(=O)O,inactive,
CC(=O)OCc1c(C(F)(F)F)nn(C)c1Sc1ccccc1,inactive,
S=C(NCCSCc1ccc(Cl)cc1Cl)Nc1ccccc1,7.94 µM (active),
CCCN(C(=O)Cc1nc(N)n[nH]1)C1(C(=O)Nc2ccccc2C)CCCCC1,1.12 µM (active),
COC(=O)[C@@H]1C[C@H]1[C@@H](NC(=O)c1cc(C)nn1C)c1ccccc1,10 µM (active),

SMILES,AC50,"activity, negative = inhibition"
O=C(c1cccc(F)c1)N1CCC2(CCCN(Cc3nccs3)C2)CC1,10 µM (active),
O=c1[nH]ncn2cccc12,inactive,
CCOC(=O)C(=CNc1ncccc1C)C(=O)OCC,12.6 µM (active),
COc1ccccc1CCn1c(=O)c(-c2ccccc2)nc2cncnc21,3.98 µM (active),
COc1ccc(C(O)c2nccn2Cc2ccccc2)cc1 (configuration not stated),,-29.5% [at 11.4 µM]
COC(=O)C(CC(C)C)NC(=O)C(N)Cc1ccccc1 (stereo not drawn) (H-Phe-Leu-OMe; configuration not given here),14.1 µM (active),
COc1cc(C(=O)Oc2ccccc2/C=N/NC(=O)c2ccc(C)cc2)cc(OC)c1OC,inactive,
O=C(Nc1cccc(F)c1)/C(=C\c1ccco1)NC(=O)c1cccs1,,-8.91% [at 2.29 µM]
C/C(=N\NC(N)=S)c1ccc[nH]1,,-6.66% [at 11.4 µM]
CCOC(=O)CCN1C(=O)[C@H]2[C@H]3[C@H](O)[C@H](O)C/C(=N/OC[C@@H](O)COCc4ccco4)[C@@H]3CC[C@@H]2C1=O,,-16.7% [at 11.4 µM]
CCc1c(C)nc2ccc(Br)cc2c1Cl,inactive,
Cc1ccc(S(=O)(=O)N(CCCN2CCCC2=O)Cc2cc3c(C)ccc(C)c3[nH]c2=O)cc1,1.12 µM (active),
NC(=O)Nc1n[nH]c(-c2ccccc2)n1,,-3.37% [at 11.4 µM]
O=C(Oc1c(Br)cc(C(=S)N2CCOCC2)cc1Br)c1ccc(Cl)cc1,,-1.32% [at 2.29 µM]
O=C(NCc1ccccc1)C(c1cccs1)N(Cc1cccs1)C(=O)c1cnccn1 (configuration not stated),0.891 µM (active),
CCn1c(C)c(C)c2cc(C(=O)Nc3cccc(Cl)c3)ccc21,,10.3% [at 2.29 µM]
NC(=O)C1(NC(=O)[C@@H]2CC3(CC(c4cccc(NC(=O)c5cc([N+](=O)[O-])cc([N+](=O)[O-])c5)c4)=NO3)CN2C(=O)c2ccccc2)CC1 (some centres not stated),3.16 µM (active),
COc1ccccc1-c1cc(C(=O)Nc2cc(C)n(Cc3ccc(Cl)cc3)n2)no1,15.8 µM (active),
O=c1c2ccccc2nc2n1CCC2,inactive,
Nc1nc(-c2ccccc2)c(-c2ccccc2)c(-c2nc(N)nc(-c3ccccc3)c2-c2ccccc2)n1,,4.04% [at 11.4 µM]
Clc1ccc(-c2cc3ccccc3[nH]2)cc1,inactive,
COc1ccc(-c2csc(N3C(=N)SCC3=O)n2)cc1,inactive,

SMILES,AC50,"activity, negative = inhibition"
COc1ccc(NC(=O)N2CCC3(CC2)CCN(C(=O)c2cnccn2)CC3)cc1,inactive,
COc1ccc(CNc2cc(-c3ccccc3Cl)ncn2)c(OC)c1,6.31 µM (active),
Cc1noc(C)c1C(=O)N1CCC2(CCN(Cc3cc(C(F)(F)F)cc(C(F)(F)F)c3)CC2)CC1,inactive,
CC[C@]1(C)CC(=O)NC1=O,inactive,
CC1(C)S[C@@H]2[C@H](NC(=O)[C@@H](N)c3ccccc3)C(=O)N2[C@H]1C(=O)O[C@H]1OC(=O)c2ccccc21,1.58 µM (active),
Cc1cnn(-c2cc(N/N=C/c3ccccc3)ncn2)c1,inactive,
COc1cccc(-c2ccc3ncnc(N(C)Cc4ccco4)c3c2)c1,12.6 µM (active),
Cc1c(Cl)cccc1NC(=O)c1ccc(-n2ccnc2)nc1,0.0398 µM (active),
COc1cc(CNCCc2ccccc2)ccc1OCC(=O)NC(C)(C)C,inactive,
CC(C)=CCC/C(C)=C/CO/N=C1/C[C@@H](O)[C@@H](O)[C@@H]2[C@@H]3C(=O)N(Cc4ccc5c(c4)OCO5)C(=O)[C@H]3CC[C@H]12,1.58 µM (active),
Cc1noc(NS(=O)(=O)c2ccc(N/C=C/C(=O)c3ccc4c(c3)OCO4)cc2)c1C,11.2 µM (active),
Cc1cccc2c(SCC(=O)NCC3CCCO3)nc(-c3ccc(F)cc3)nc12 (configuration not stated),inactive,
CC(C)c1ccc2c(c1)C(c1ccc(N3CCOCC3)cc1)=NNC(c1cccs1)=N2,,9.44% [at 2.29 µM]
CCCCCCCOC1(c2ccccc2)OC(=O)c2ccccc21 (configuration not stated),inactive,
COC(=O)[C@@H]1CC[C@H](C)[C@@H](c2ccc(C)cc2)N1C(=O)c1ccc(/C=N\O[C@@H](C)c2cn([C@H](CO)Cc3ccccc3)nn2)cc1,1.26 µM (active) and 3.16 µM (active),
Cc1ccc(C)n1C(Cc1ccccc1)C(=O)O (configuration not stated),inactive,
Cc1ccc(C)c(S(=O)(=O)N2CCC(c3nc4c(nnn4Cc4ccc(F)cc4)c(=O)[nH]3)CC2)c1,6.31 µM (active),
CSc1cccc(NC(=O)c2ccc(Cl)nc2)c1,inactive,
O=S(=O)(O)c1cc(N=[N+]([O-])c2cc(S(=O)(=O)O)c3ccccc3c2)cc2ccccc12,,-21.4% [at 11.4 µM]
COCCN=C1Sc2nc3c(C)cccc3cc2CN1Cc1ccco1,14.1 µM (active),
CCOC(=O)c1cnc(-c2ccccc2)nc1Oc1cccc(Cl)c1,inactive,
